Reference: PubChem BioAssay (EPA / NIEHS)
Records with an inconclusive call do not appear. Some compounds were tested as several samples or in several runs, with calls that do not always agree. The source made the active and inactive calls. How the source made its calls: active means hit-call score of the fitted dose curve at least 0.9, where 1 is the maximum; inconclusive means response in the unintended direction; inactive means score below 0.9.

Key:
[1] = CCTE_Simmons_CellTiterGLO_HEK293T: Viability Assessment in CCTE's Assays for Thyroperoxidase (TPO) Inhibition, Simmons Lab (AID 2283665);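 on AC50: cells exposed to compound for 24 h before readout; actives reduce ATP signal below DMSO vehicle meaning cytotoxicity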
Method in brief: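 Cytotoxicity counter-screen: human HEK293T cells in low-serum (1% FBS) medium receive test chemical, 5 nM to 87.5 uM final, for 24 h; ATP is quantified by luciferase luminescence.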

[2] = target: Luciferin 4-monooxygenase (Photinus pyralis) (UniProt P08659); assay: CCTE_Simmons_QuantiLum_inhib_2: CCTE's Firefly Luciferase Inhibition Assay, Simmons Lab (AID 2283767);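 on AC50: potency for inhibitors that lower luciferase luminescence relative to DMSO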
Method in brief: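 Counter-screen for nonspecific enzyme inhibition: purified firefly luciferase incubated 30 min at 37C with chemicals up to 87.5 uM final, then luminescence measured after luciferin/dATP injection; activity fitted against DMSO baseline.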

[3] = Tanguay_ZF_120hpf_PE_legacy: (Legacy) Oregon State University Tanguay Lab 120 Hour Post-fertilization zebrafish Assay for Pericardial Edema (AID 2283640)
Method in brief: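 Embryos from wild-type 5D adults were staged, then dosed in 0.64% DMSO. They were kept sealed in the dark at 28C until 120 hpf. Pericardial edema was then recorded as present or absent.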

[4] = Tanguay_ZF_120hpf_BRAI_legacy: (Legacy) Oregon State University Tanguay Lab 120 Hour Post-fertilization zebrafish Assay for Brain Malformation (AID 2283641)
Method in brief: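 Wild-type 5D larvae, static waterborne exposure to 120 hpf, 28C, 0.64% v/v DMSO. Brightfield scoring of brain defects, binary; dead embryos excluded. Positive ctrl 5uM trimethyltin chloride.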

[5] = Tanguay_ZF_120hpf_SOMI_legacy: (Legacy) Oregon State University Tanguay Lab 120 Hour Post-fertilization zebrafish Assay for Somite Malformation (AID 2283647)
Method in brief: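 Read-out: presence or absence of somite malformation in 120 hpf larvae, gain-of-signal relative to DMSO baseline. Embryos lacked chorion (pronase, 4 hpf) and were exposed statically from 6 hpf at 28C; dead larvae not scored.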

[6] = Tanguay_ZF_120hpf_PFIN_legacy: (Legacy) Oregon State University Tanguay Lab 120 Hour Post-fertilization zebrafish Assay for Pectoral Fin Malformation (AID 2283648);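 further: each larva judged yes or no for fin defect by brightfield with dead larvae skipped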
Method in brief: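 Dechorionated Tropical 5D wild-type zebrafish embryos, one per well, statically exposed from 6 to 120 hpf at 28C with 0.64% DMSO final. Pectoral fin malformation scored present/absent by brightfield at 120 hpf; not scored in dead embryos.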

[7] = Tanguay_ZF_120hpf_CFIN_legacy: (Legacy) Oregon State University Tanguay Lab 120 Hour Post-fertilization zebrafish Assay for Caudal Fin Malformation (AID 2283649)
Method in brief: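 Binary presence or absence of caudal fin malformation at 120 hpf, read by brightfield microscopy, with DMSO as baseline. Larvae came from 5D wild-type embryos exposed statically from 6 hpf at 28C after pronase dechorionation.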

[8] = Tanguay_ZF_120hpf_PIG_legacy: (Legacy) Oregon State University Tanguay Lab 120 Hour Post-fertilization zebrafish Assay for Pigmentation Malformation (AID 2283650)
Method in brief: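 Dechorionated Tropical 5D wild-type embryos, one per well from 6 hpf, statically exposed at 28C in the dark until 120 hpf, 0.64% DMSO final. Pigmentation scored present/absent by brightfield microscopy; dead embryos not scored; fitted versus DMSO.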

[9] = Tanguay_ZF_120hpf_CIRC_legacy: (Legacy) Oregon State University Tanguay Lab 120 Hour Post-fertilization zebrafish Assay for Circulatory Malformation (AID 2283651)
Method in brief: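 Using wild-type Tropical 5D zebrafish, we exposed dechorionated embryos from 6 to 120 hpf in embryo medium with 0.64% DMSO. Circulatory defects were scored as present or absent; 5uM trimethyltin chloride served as positive control.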

[10] = Tanguay_ZF_120hpf_SWIM_legacy: (Legacy) Oregon State University Tanguay Lab 120 Hour Post-fertilization zebrafish Assay for Swim Bladder Malformation (AID 2283654);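 further: swim bladder malformation in each larva scored yes or no under brightfield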
Method in brief: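 Dechorionated wild-type Tropical 5D zebrafish embryos, one per well from 6 hpf, were statically exposed at 28C until 120 hpf in 0.64% DMSO. Swim bladder malformation scored as present/absent by brightfield microscopy; not scored in dead larvae.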

[11] = Tanguay_ZF_120hpf_TRUN_legacy: (Legacy) Oregon State University Tanguay Lab 120 Hour Post-fertilization zebrafish Assay for Truncated Body (AID 2283655)
Method in brief: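 Truncated body is recorded as a binary endpoint at 120 hpf by brightfield imaging of wild-type 5D larvae. Exposure runs statically from 6 hpf at 28C with 0.64% DMSO; embryos dying earlier are not scored.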

[12] = Tanguay_ZF_120hpf_NC_legacy: (Legacy) Oregon State University Tanguay Lab 120 Hour Post-fertilization zebrafish Assay for Notochord and Tail Malformation (AID 2283656)
Method in brief: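 Dechorionated 5D zebrafish, 1/well from 6 hpf; static exposure to 120 hpf, 28C, sealed, dark; final DMSO 0.64% v/v. NC scored binary (present/absent); dead embryos not scored. Fit vs DMSO baseline, gain direction.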

[13] = Tanguay_ZF_120hpf_TR_legacy: (Legacy) Oregon State University Tanguay Lab 120 Hour Post-fertilization zebrafish Assay for Touch Response (AID 2283667)
Method in brief: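 Tropical 5D wild-type zebrafish embryos statically exposed to 120 hpf at 28°C, sealed and dark-covered, 0.64% DMSO final; touch response scored as present/absent by brightfield microscopy at 120 hpf. Trimethyltin chloride 5 uM positive control; dead embryos not scored.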

[14] = Tanguay_ZF_120hpf_ActivityScore_legacy: (Legacy) Oregon State University Tanguay Lab 120 Hour Post-fertilization zebrafish Assay Score for Activity (AID 2283742)
Method in brief: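 Dechorionated Tropical 5D embryos, one per well from 6 hpf, statically exposed to 120 hpf at 28 °C in 0.64% DMSO. Mortality and malformations scored binary by brightfield microscopy; activity score combines 18 endpoints, fitted positively versus DMSO.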

Chain of Luciferin 4-monooxygenase (Photinus pyralis) (P08659 whole entry, looked up): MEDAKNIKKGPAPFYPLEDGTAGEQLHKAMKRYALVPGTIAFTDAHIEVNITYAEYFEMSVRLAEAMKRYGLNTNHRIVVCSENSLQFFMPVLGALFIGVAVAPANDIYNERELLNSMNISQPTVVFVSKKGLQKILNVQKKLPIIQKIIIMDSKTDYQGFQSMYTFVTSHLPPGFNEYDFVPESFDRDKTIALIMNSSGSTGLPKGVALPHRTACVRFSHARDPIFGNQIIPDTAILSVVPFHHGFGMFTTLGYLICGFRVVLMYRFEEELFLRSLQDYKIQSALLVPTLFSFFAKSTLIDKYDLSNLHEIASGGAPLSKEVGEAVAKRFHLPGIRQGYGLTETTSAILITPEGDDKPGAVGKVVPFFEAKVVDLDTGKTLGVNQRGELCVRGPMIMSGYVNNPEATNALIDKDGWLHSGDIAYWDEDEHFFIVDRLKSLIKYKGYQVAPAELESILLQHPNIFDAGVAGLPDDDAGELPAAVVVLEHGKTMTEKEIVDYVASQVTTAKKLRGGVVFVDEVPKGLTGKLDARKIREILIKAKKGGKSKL

CCCCCCCCCCCCS
AC50 [1]: 83.5 µM (active)
outcome [2]: inactive

CN1CCc2cccc3c2[C@H]1Cc1ccc(O)c(O)c1-3
AC50 [1]: 14.4 µM (active)
AC50 [2]: 12.5 µM (active)

CCC(C)(C)C1CCC(=O)CC1
outcome [1]: inactive
outcome [2]: inactive

NC(N)=S
outcome [1]: inactive
AC50 [2]: 10.4 µM (active)
outcome [2]: inactive

CCCCOCCOCCO
outcome [3]: inactive
outcome [4]: inactive
outcome [5]: inactive
outcome [6]: inactive
outcome [7]: inactive
outcome [8]: inactive
outcome [9]: inactive
outcome [10]: inactive
outcome [11]: inactive
outcome [12]: inactive
outcome [13]: inactive
outcome [14]: inactive

CCCCCCOc1ccc(O)cc1
AC50 [1]: 66.1 µM (active)
AC50 [2]: 53.8 µM (active)

[O-]/[N+](=N\O)c1ccccc1
outcome [1]: inactive
AC50 [2]: 31.7 µM (active)

O=C(O)CS
outcome [1]: inactive
outcome [2]: inactive

CCc1cccc(O)c1
outcome [1]: inactive
AC50 [2]: 55.2 µM (active)
